An excerpt weighted towards active compounds, which were near 2.6% of everything screened.
Cruzain inh noDet – blocks cruzain activity in detergent-free assay; AID 1476; P25779; Potency, µM, for the others: max response, negative = inhibition, usual class: inhibitors; purified cruzain, Z-FR-AMC fluorescence, no detergent; 2.3% of 200,000 active;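 further: plate controls were enzyme without inhibitor for no effect and buffer without enzyme for full effect; nearly all actives have a fitted effect of over 40% in size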
Target sequence (P25779 123-467 limits assumed): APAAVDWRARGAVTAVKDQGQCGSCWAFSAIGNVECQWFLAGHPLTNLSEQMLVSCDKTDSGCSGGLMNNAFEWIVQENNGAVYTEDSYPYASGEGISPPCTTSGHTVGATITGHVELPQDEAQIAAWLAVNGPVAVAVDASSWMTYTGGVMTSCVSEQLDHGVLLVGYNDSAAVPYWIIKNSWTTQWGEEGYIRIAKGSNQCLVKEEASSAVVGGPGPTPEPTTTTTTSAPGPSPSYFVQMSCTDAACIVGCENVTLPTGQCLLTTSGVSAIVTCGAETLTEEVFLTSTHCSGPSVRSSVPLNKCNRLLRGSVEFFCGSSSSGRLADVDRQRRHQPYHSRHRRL
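Purified cruzain at 1.5 nM, pre-incubated 15 min with compound at room temperature in 100 mM sodium acetate pH 5.5, 5 mM DTT, 0.00005% Triton X-100. Reaction started with 2 uM Z-FR-AMC; AMC fluorescence increase over 60 s gives rate.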
Cruzain Triton – inhibitors of Trypanosoma cruzi cruzain with detergent | purified cruzain, Z-FR-AMC fluorescence, 0.01% Triton | P25779 | 0.43% of 200,000 active | Potency, µM, for the others: max response, negative = inhibition, actives largely listed as inhibitors | AID 1478;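 further: plate controls were neutral wells for no effect and buffer without enzyme for full effect; nearly all actives have a fitted effect of over 40% in size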
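15 min RT preincubation of 1.5 nM cruzain with compound, then 2 uM Z-FR-AMC added; kinetic AMC fluorescence, 60 s delta. Triton X-100 0.01%, pH 5.5.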
An asterisk follows results filed as active; ? = inconclusive. The call rests on the fitted dose curve; in most records, active means well fitted curve in the direction sought with a large enough effect; inconclusive means small, poorly fitted or top-dose-only effect, or another doubt; inactive means no such curve, though single readings can be large; an effect the other way counts as inactive or inconclusive. Potency means the concentration at half of the fitted maximal effect.

SMILES	Cruzain inh noDet	Cruzain Triton
O=C(N/N=C\c1ccc2c(c1)OCO2)c1ccco1	0%	-8%
O=C(Nc1ccc2oc(-c3ccncc3)nc2c1)c1c(F)c(F)c(F)c(F)c1F	10µM*	3%
Nc1nonc1-c1nc2ccccc2n1CC(=O)Nc1cccc(C(F)(F)F)c1	?	-4%
CC(=O)Nc1ccc(OC(=O)c2cc3cc(Br)ccc3oc2=O)cc1	0%	0%
O=Nc1c(O)n(Cc2ccc(Cl)cc2)c2ccccc12	-14%	-16%
CCCCCCCCCCCCCc1ccco1	-1%	0%
O=C(COC(=O)/C=C/c1ccc(Cl)cc1)Nc1ccccc1-c1ccccc1	10%	-4%
O=C(Cn1c(C(=O)N2CCc3ccccc3C2)cc2sccc21)c1ccccc1	25µM*	-7%
Cc1ccccc1NC(=O)Cn1cnc2c1c(=O)n(C)c(=O)n2C	14%	5%
CSc1cccc(NC(=O)C2CCN(S(C)(=O)=O)CC2)c1	1%	10%
COc1ccc(-c2nnc(SCC(=O)Nc3sc4c(c3C#N)CCCC4)n2-c2ccccc2)cc1	?	-3%
Cc1cc2n(n1)CCC(=O)N2Cc1ccc(C(=O)Nc2cccc(C(F)(F)F)c2)cc1	?	-8%
COc1cccc(C(=O)Nc2ccc3oc(-c4cccc5c(Br)cccc45)nc3c2)c1	?	-1%
CCc1ccc(NC(=O)Cn2c(=O)n(Cc3nc(C)no3)c(=O)c3cc4c(cc32)OCO4)cc1	1%	-3%
COc1cc(-c2nc3nc[nH]n3c2Nc2ccc(C(C)C)cc2)ccc1O	?	-16%
NC[C@@H](O)CSCc1ccc(Cl)cc1	-17%	9%
COc1ccc(C2C(C(C)=O)=C(C)N=c3s/c(=C/c4ccc5c(c4)OCO5)c(=O)n32)cc1 (stereo unspecified)	10µM*	-6%
O=c1[nH]c(CN2CCc3ccccc32)nc2scc(-c3cccs3)c12	10µM*	-6%
CCOC(=O)Nc1ccc2c(CN3C(=O)NC4(CCCC4)C3=O)cc(=O)oc2c1	-8%	-23%
COc1ccccc1[C@@H]1C(c2ccccc2)=NN(c2ccc(Br)cc2)[C@H]1C(=O)N1CCOC1=O	18µM*	0%
Cc1cccc(OCCCC(=O)Nc2ccc(N3CCCCC3)cc2)c1C	20µM*	5%
Cn1c(=N)c(S(=O)(=O)c2ccc(F)cc2)cc2c(=O)n3ccccc3nc21	?	32µM*
CC(=O)c1ccc(NC(=O)C2CCN(S(=O)(=O)c3ccc4c(c3)CCCN4C(=O)C3CCC3)CC2)cc1	0%	1%
COc1cccc(NC(=O)CSc2nc(C)c(Cc3ccccc3)c(=O)[nH]2)c1	-9%	-5%
O=C(COC(=O)c1ccc(-c2nnc(-c3ccccc3)o2)cc1)c1ccccc1	7.9µM*	-1%
SMILES	Cruzain inh noDet	Cruzain Triton
COc1cc(OC)c(NC(=O)C2CCN(C(=O)c3sc4nc[nH]c(=O)c4c3C)CC2)cc1Cl	26%	4%
COc1cccc(NC(=O)C(OC(=O)/C=C/c2ccc3c(c2)OCO3)c2ccccc2)c1 (stereo unspecified)	20µM*	-5%
CCn1c(SCc2ccccc2)nnc1-c1nonc1NC(C)=O	20%	-2%
O=C1C2=C(Nc3ccccc3SC2c2c(F)cccc2Cl)c2ccccc21 (stereo unspecified)	-14%	-4%
CC1CCN(S(=O)(=O)c2ccc3c(c2)N(CC(=O)NC(C)C)C(=O)CO3)CC1	-2%	-1%
O=C(Cn1cnc2sc(-c3ccccc3)cc2c1=O)NCCc1ccccc1	-23%	-1%
CCc1ccc(-n2c(=O)c3c(C)c(C(=O)N(C)C)sc3n(Cc3ccccc3F)c2=O)cc1	9%	1%
CCOC(=O)c1c(-c2ccc(C)o2)csc1NC(=S)NC(=O)c1cccs1	25µM*	-1%
CCOC(=O)c1c(NC(=O)CN2C(=O)c3ccccc3C2=O)sc(Cc2ccc3c(c2)OCO3)c1C	10µM*	-1%
COc1ccc(/C=C/C(=O)Nc2cc(C)nn2-c2nc3ccccc3[nH]2)cc1	?	-29%
CC(/C=C(\NC(=O)c1ccccc1)C(=O)N=Nc1c(O)[nH]c2ccc(C)cc12)=C\c1ccccc1	25µM*	-2%
Cc1ccc(C)c2sc(NC(=O)c3ccc(N4CCCCC4)c([N+](=O)[O-])c3)nc12	7.9µM*	4%
CCCSc1ncc(Cl)c(C(=O)Nc2sc3c(c2C(=O)NCC)CCCC3)n1	-13%	-2%
Cc1n[nH]c(=S)n1/N=C/c1ccc(-c2ccccc2[N+](=O)[O-])o1	-7%	-2%
CC1CCN(C(=O)N2c3ccccc3Sc3ccccc32)CC1	-11%	-3%
CC(=O)OC1CC2C(C)(C)C(O)CCC2(C)C2CC[C@]3(C)C(=CC(=O)OC3c3ccoc3)C12C (stereo partly specified)	?	-2%
COc1ccc(C2CC(c3ccc4ccccc4c3OC(C)=O)=NN2C(=O)/C=C/c2ccccc2)cc1 (stereo unspecified)	7.9µM*	-1%

Source: PubChem (National Center for Advancing Translational Sciences (NCATS))
